# Mtb betalactam = beta-lactam sensitization of Mtb H37Rv; M. tuberculosis H37Rv growth with meropenem, percent inhibition; inhibition, % at 25 µM; 330,000 compounds, 0.27% hits; AID 434955; call rule not given here;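 further: growth measured after seven days incubation then overnight dye step; 0% = bacteria only wells and 100% = bacteria with antibiotic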
# GDH-TPI inh = inhibits GDH-TPI coupling enzymes, artifact for Mtb FBA screen; GDH-TPI coupled enzyme counterscreen, NADH absorbance; inhibition, % at 4.8 µM; 360,000 compounds, 1.2% hits;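 further: 0% = DMSO wells and 100% = wells lacking the enzyme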
# Mtb FBA inh = Mtb fructose-bisphosphate aldolase inhibition; inhibition, % at 1 µM; P9WQA3; purified M. tuberculosis FBA, fluorescence read-out; 360,000 compounds, 2.3% hits; in the data active means inhibition above about 27%;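 further: 0% = vehicle and 100% = reference inhibitor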
# Target sequence (P9WQA3 whole entry, looked up): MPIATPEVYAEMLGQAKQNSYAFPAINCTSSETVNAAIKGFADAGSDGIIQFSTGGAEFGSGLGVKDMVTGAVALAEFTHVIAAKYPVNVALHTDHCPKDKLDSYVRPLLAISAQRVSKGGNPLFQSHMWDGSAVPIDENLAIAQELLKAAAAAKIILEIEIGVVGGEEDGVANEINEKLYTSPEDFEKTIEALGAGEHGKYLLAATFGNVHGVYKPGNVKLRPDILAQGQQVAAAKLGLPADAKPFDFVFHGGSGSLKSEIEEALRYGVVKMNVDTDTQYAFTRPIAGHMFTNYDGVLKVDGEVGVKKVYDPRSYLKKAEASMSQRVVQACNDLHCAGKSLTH
# RecA intein inh = inhibitors of M. tuberculosis RecA intein splicing; P9WHJ3; cell-free RecA intein splicing, fluorescence; inhibition, % (test concentration not listed); 290,000 compounds, 0.75% hits; in the data active means inhibition above about 30%;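 further: 0% = vehicle wells and 100% = reference inhibitor control wells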
# CCHF vOTU inh = CCHFV vOTU protease inhibition | inhibition, % at 11.5 µM | AID 651958 | 370,000 compounds, 0.55% hits | Pep-AMC fluorescence; further: 0% = vehicle wells with enzyme and 100% = no enzyme wells
# GFP chromophore = counter-screen GFP chromophore formation inhibition; shares compounds with RecA intein inh; AID 434968; 2,100 compounds, 83% hits; cell-free GFP chromophore formation, fluorescence; EC50, µM; call rule not given here
# Numbers without * were called inactive; nt = no result shown; ! = repeats disagree. Compounds with a hit are over-represented: about 4.2% of the library has one in this group of screens. Unless noted, no stated cut-off is given here; in the data, active means inhibition above about 30%; inactive means the rest.
SMILES,Mtb betalactam,GDH-TPI inh,Mtb FBA inh,RecA intein inh,CCHF vOTU inh,GFP chromophore
CC(C)(C)c1ccc(S(=O)(=O)N2CCCC(C(=O)NCCN3CCC(Cc4ccccc4)CC3)C2)cc1 (stereo not given),nt,nt,nt,nt,13,nt
CCN(Cc1ccccc1)c1ccc(/C=N/N2CCOCC2)cc1,4,28,1,4,7,nt
COc1cccc(-c2nnc(SCc3cc(C)ccc3C)n2Cc2ccco2)c1,nt,nt,nt,nt,12,nt
CN(N=Cc1ccc(N(C)C)cc1)C(=O)c1ccccc1N,nt,nt,nt,nt,6,nt
CC1(C)Cc2ccccc2C2=NNC(=O)C2=N1,95,0,-5,94*,-129,1.1*
COc1ccc(S(=O)(=O)Nc2c(O)ccc3ccccc23)cc1OC,-6,4,3,96*,-10,4.6*
Cc1ccc2c(c1)N(CCCC(=O)N(C)Cc1ccccc1F)C(=O)CO2,nt,nt,nt,nt,3,nt
COC(=O)[C@@H]1C[C@]2(OC(=O)c3ccccc3)C=CC(=O)C[C@@H]2N1C(=O)OCc1ccccc1,-6,0,-3,56*,3,32*
COC1=C[C@H](C(=O)NCc2ccc(Cl)cc2)C(C)C(c2ccccc2)CC1=O (stereo not given in full),nt,nt,nt,nt,2,nt
CC(C)C(=O)N1CCN(c2nc(-c3ccccc3)c3c(c2C#N)CCCC3)CC1,3,8,1,31*,-4,>38
CC(N=Cc1ccccc1O)c1ccccc1 (stereo not given),-3,19,1,1,-9,nt
CCOc1ccc2c(c1)-c1c(ssc1=S)C(C)(C)N2,3,21,-4,51*,nt,12*
C[C@H](c1ccccc1)N1C[C@@H](COCc2ccccc2)Oc2cccc(Oc3ccccc3)c2S1(=O)=O,nt,nt,nt,nt,12,nt
C/C(CC(=O)Nc1cc(C)ccn1)=N\NC(=O)c1ccccc1C,7,7,3,50*,-11,34*
CCCCCCn1c(N2CCC(C(N)=O)CC2)nc2c1c(=O)n(C)c(=O)n2C,8,-2,5,47*,-4,>38
O=C(CCl)N(Cc1cc(=O)[nH]c2ccccc12)c1ccccc1,90,16,0,69*,-20,11*
COc1ccc2[nH]c(=O)c(CN(Cc3ccccc3)Cc3nnnn3CC3CCCO3)cc2c1 (stereo not given),-5,16,24,0,-16,nt
COc1ccc(-c2nnc(Sc3nc4ccccc4o3)c3ccccc23)cc1,-5,12,0,53*,-13,1.5*
Cc1cc(C)cc(NC(=O)c2cc3c(=O)n4ccccc4nc3s2)c1,1,8,3,-1,26,nt
COC1=C(c2ccccc2)C(=O)c2ccccc2C1=O,4,0,-3,69*,22,14*
O=c1[nH]c2ccc(Br)cc2c(=O)o1,nt,4,6,nt,-10,nt
CN1CCN(c2nc3ccccc3nc2NS(=O)(=O)c2ccc(Br)cc2)CC1,-7,24,8,nt,-3,nt
CC1=C(C(=O)OC(C)C)C2(O)C(=O)c3ccccc3C2(O)N1 (stereo not given),-6,10,-2,32*,19,27*
COc1ccc(CNC(=O)C(c2ccc(C)o2)N(C(=O)c2snc(C(N)=O)c2N)c2ccccc2OC)cc1 (stereo not given),-3,8,14,36*,-19,>38
CCOc1cc(C(c2c(C)[nH][nH]c2=O)c2c(C)[nH][nH]c2=O)ccc1O,3,11,-6,96*,1,1.1*
SMILES,Mtb betalactam,GDH-TPI inh,Mtb FBA inh,RecA intein inh,CCHF vOTU inh,GFP chromophore
COC(=O)c1ccc(NC(=O)c2nc(S(=O)(=O)Cc3cccc(C)c3)ncc2Cl)cc1,3,7,2,73*,9,0.57*
COc1ccc(N2C(=O)c3ccccc3S2(=O)=O)cc1,-3,-6,-6,1,4,nt
CC1=NNC(=O)C1C(c1ccc(F)cc1)C(C#N)C#N (stereo not given),-8,8,0,85*,4,17*
CCn1c(SCC(=O)Nc2nc(-c3ccc(C)cc3)cs2)nnc1-c1ccccc1O,-2,4,-2,38*,5,>38
O=C(c1cc(F)ccc1F)N1CCCC(c2nc(-c3cccs3)no2)C1 (stereo not given),nt,nt,nt,nt,2,nt
CC(C)Cn1c(C(C)C)nc([N+](=O)[O-])c1S(=O)(=O)c1ccc(F)cc1,-9,-6,-1,51*,-5,>38
COc1cc(/C=N/NC(=O)c2nc(-c3ccccc3)n(-c3ccccc3)n2)ccc1O,-3,30,-1,-5,4,nt
c1cc(-c2ccoc2)n2ccnc2c1,nt,1,22,nt,-11,nt

# Assay outcomes: PubChem, several laboratories
